Drawing on PubChem BioAssay (Tox21), this text covers Potency and outcome for 26 compounds.

For experiment [1], the target named is Progesterone receptor (Homo sapiens) (UniProt P06401). Briefly: qHTS assay to identify small molecule antagonists of the progesterone receptor (PR) signaling pathway (AID 1346795; active means well fitted inhibition curve with a large enough effect in the signal ratio in the repeat runs, not every such curve was filed as active; the % refers to the signal ratio; further: potency means the concentration at half of the fitted maximal effect). In short, it runs like this:
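Fluorescence intensity measured 2 hr after adding beta-lactamase FRET substrate to PR-UAS-bla HEK293T cells that had been co-treated 16 hr with compound and 1 nM R5020 (final concentration) in 2% charcoal-stripped FBS.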

Experiment [2] is described as follows: qHTS assay to identify small molecule antagonists of the progesterone receptor (PR) signaling pathway - cell viability counter screen (AID 1346798). Further: nearly all actives have a fitted effect of over 50% in size. Further: potency means the concentration at half of the fitted maximal effect. In short, it runs like this:
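CellTiter-Glo luminescence; PR-UAS-bla HEK293T, 3,000 cells/well; compound + R5020, 16 hr, 37C/5% CO2; 30 min RT before read.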
(In general: Quantitative high-throughput screening tests each substance at several concentrations.)

Experiment [3] in a line: qHTS assay to identify small molecule agonists of the progesterone receptor (PR) signaling pathway - cell viability counter screen (AID 1346799; calls by dose curve; further: nearly all actives have a fitted effect of over 45% in size; further: potency means the concentration at half of the fitted maximal effect). The method, boiled down:
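In parallel with the beta-lactamase readout, cytotoxicity toward PR-UAS-bla HEK293T cells was measured by CellTiter-Glo luminescence following 16 hr compound incubation in 2% charcoal-stripped FBS medium.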

Experiment [4] can be described thus: qHTS assay to identify small molecule antagonists of the TGF-beta/Smad signaling pathway - cell viability counter screen (AID 1346824). Further: nearly all actives have a fitted effect of over 50% in size. In short, it runs like this:
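SBE-bla HEK 293T cells were plated overnight at 37 C, then given compounds in DMSO plus TGF-beta1 (added as 0.25 ng/mL solution) for 5 hr. After the bla read, CellTiter-Glo was added to the same wells and luminescence read after 30 min at room temperature.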

Experiment [5] in a line: qHTS assay to identify small molecule agonists of the TGF-beta/Smad signaling pathway - cell viability counter screen (AID 1346829). Further: top concentration of the series differs between compounds; nearly all actives have a fitted effect of over 45% in size. The method, boiled down:
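Tox21 qHTS format: SBE-bla HEK 293T cells treated with DMSO-dissolved compounds for 5 hr; CellTiter-Glo luminescence after 30 min at room temperature.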

A short description of experiment [6]: qHTS assay to identify small molecule agonists of the TGF-beta/Smad signaling pathway (AID 1346859; active means well fitted activation curve with a large enough effect in the signal ratio in the repeat runs, not every such curve was filed as active; the % refers to the signal ratio; further: series mostly up to about 77 µM). The method, boiled down:
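After overnight seeding, SBE-bla HEK 293T cells are dosed with compounds in DMSO and kept 5 hr at 37 C, 5% CO2. LiveBLAzer-type FRET substrate is then applied for 2 hr at room temperature.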

In experiment [7] the target is Thyrotropin-releasing hormone receptor (Homo sapiens) (UniProt P34981). Briefly: qHTS assay to identify small molecule antagonists of the thyrotropin-releasing hormone receptor (TRHR) signaling pathway (AID 1346877; active means well fitted inhibition curve with a large enough effect in the repeat runs, not every such curve was filed as active; further: series mostly up to about 51 µM). In short, it runs like this:
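Intracellular calcium fluorescence, read kinetically every second over 3 min, reports TRH-evoked signalling in HEK293 cells carrying TRHR. Test compounds were added 5 min ahead of a 1 nM TRH challenge.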

The target is the same in experiment [8]. Put plainly: qHTS assay to identify small molecule agonists of the thyrotropin-releasing hormone receptor (TRHR) signaling pathway (AID 1346891; calls by dose curve;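 further: HEK293 cells expressing TRHR with calcium dye readout; series mostly up to about 58 µM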). The method, boiled down:
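Compounds were tested as agonists at 15 concentrations, in triplicate, on TRHR-Hek293 cells; calcium-sensitive dye fluorescence was recorded for 3 min following addition.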

A short description of experiment [9]: Human pregnane X receptor (PXR) small molecule agonists, qHTS cell viability counter screen (AID 1346977). Further: nearly all actives have a fitted effect of over 50% in size. Further: potency means the concentration at half of the fitted maximal effect. In short, it runs like this:
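Viability counter screen: CellTiter-Fluor signal in PXR-Luc HepG2 cells, 24hr compound exposure, 37C, 5% CO2.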

The target of experiment [10] is Progesterone receptor (Homo sapiens) (UniProt P06401). Briefly: qHTS assay to identify small molecule agonists of the progesterone receptor (PR) signaling pathway (AID 1346784; calls by dose curve; further: nearly all actives have a fitted effect of over 30% in size). The method, boiled down:
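Fluorescence from LiveBLAzer B/G FRET substrate cleavage (2 hr, RT) reported PR activation in PR-UAS-bla HEK 293T cells treated 16 hr at 37C/5% CO2 with compounds; medium contained 2% charcoal-stripped FBS.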

Inconclusive results are not listed. Active and inactive are the calls of the source. Unless noted, the call rests on the fitted dose curve; in most records, active means well fitted curve in the direction sought with a large enough effect in the repeat runs; inconclusive means weak or mixed curves; inactive means no such curve, though single readings can be large; an effect the other way counts as inactive or inconclusive.

Sequence of Thyrotropin-releasing hormone receptor (Homo sapiens) (P34981 whole entry, looked up): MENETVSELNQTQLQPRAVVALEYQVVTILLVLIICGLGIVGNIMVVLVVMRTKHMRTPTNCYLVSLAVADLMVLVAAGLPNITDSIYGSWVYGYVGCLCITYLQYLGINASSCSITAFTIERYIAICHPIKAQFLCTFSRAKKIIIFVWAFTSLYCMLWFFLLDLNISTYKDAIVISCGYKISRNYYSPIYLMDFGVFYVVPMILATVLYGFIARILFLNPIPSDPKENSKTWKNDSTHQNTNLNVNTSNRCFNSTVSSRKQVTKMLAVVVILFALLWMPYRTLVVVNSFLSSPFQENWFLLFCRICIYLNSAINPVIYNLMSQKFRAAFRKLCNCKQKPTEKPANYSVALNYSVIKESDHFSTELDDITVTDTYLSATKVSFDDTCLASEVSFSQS
Sequence of Progesterone receptor (Homo sapiens) (P06401 whole entry, looked up): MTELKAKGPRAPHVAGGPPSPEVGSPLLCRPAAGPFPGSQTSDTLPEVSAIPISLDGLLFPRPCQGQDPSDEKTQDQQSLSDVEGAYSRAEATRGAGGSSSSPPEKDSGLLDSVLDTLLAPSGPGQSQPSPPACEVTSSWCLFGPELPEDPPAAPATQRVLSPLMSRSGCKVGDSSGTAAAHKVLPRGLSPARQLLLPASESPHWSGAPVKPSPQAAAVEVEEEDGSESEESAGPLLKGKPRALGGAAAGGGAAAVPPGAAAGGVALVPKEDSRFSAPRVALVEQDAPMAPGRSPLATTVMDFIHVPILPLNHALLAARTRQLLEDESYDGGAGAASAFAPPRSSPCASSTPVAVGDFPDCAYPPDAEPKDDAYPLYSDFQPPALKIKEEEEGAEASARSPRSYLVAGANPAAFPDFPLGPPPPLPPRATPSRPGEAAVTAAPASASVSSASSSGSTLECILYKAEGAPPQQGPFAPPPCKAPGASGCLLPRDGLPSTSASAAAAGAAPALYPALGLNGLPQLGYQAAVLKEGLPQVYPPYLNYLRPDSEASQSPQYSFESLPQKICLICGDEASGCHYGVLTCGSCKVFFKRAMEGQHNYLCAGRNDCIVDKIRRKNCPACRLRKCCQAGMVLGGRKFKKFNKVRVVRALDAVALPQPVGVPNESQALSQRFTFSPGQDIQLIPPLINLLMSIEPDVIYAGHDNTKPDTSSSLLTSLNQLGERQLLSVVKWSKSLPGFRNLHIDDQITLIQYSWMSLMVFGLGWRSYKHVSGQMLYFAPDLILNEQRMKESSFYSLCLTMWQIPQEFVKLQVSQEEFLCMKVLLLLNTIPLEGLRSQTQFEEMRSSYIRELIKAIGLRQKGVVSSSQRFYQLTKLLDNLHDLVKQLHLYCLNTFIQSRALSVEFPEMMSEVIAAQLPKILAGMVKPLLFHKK

As to `C(CCOCC1CO1)COCC1CO1` (stereo not given), the Potency result in [1], in [2], in experiment [3], in experiment [4] and in experiment [9] was “inactive” in each case. Moreover, the compound was called inactive in experiment [5], in experiment [6], in [7] and in [8].
`Cc1ncc2n1-c1ccc(Cl)cc1C(c1ccccc1F)=NC2`: the Potency entry in experiment [10], in experiment [4] and in experiment [9] was “inactive” throughout. Also, the compound was classed as inactive in [5], in experiment [6] and in experiment [8].
Turning to `O=NN1CCN(N=O)CC1`, the Potency result in experiment [1], in experiment [2], in experiment [3], in experiment [4] and in experiment [9] was “inactive” in each case. Moreover, the compound was classed as inactive in [5], in experiment [6], in [7] and in experiment [8].
In the case of `COc1cccc(C(=O)NN(C(=O)c2cc(C)cc(C)c2)C(C)(C)C)c1C`, the Potency entry in experiment [1], in [2], in [3], in experiment [4] and in experiment [9] was “inactive” throughout. Also, the outcome in experiment [5], in experiment [6], in experiment [7] and in experiment [8] was inactive.
Turning to `CC1(C)C(=O)NC(=O)NC1=O`, the Potency entry in experiment [10] and in experiment [9] was “inactive” throughout. For the same compound, the compound was classed as inactive in experiment [5], in experiment [6], in experiment [7] and in experiment [8].
In the case of `CCN(Cc1ccc(Cl)nc1)/C(=C/[N+](=O)[O-])NC`, the Potency entry in experiment [10], in experiment [2], in experiment [3] and in experiment [9] was “inactive” each time. In addition, the call in experiment [5], in [6], in experiment [7] and in experiment [8] was inactive.
Regarding `c1coc(-c2nc3ccccc3[nH]2)c1`, the Potency entry in [1], in experiment [2], in [3], in [4] and in experiment [9] was “inactive” in each case. The compound was classed as inactive in [5], in experiment [6] and in experiment [8].
Take `CN1CCC(O)(c2ccc(F)cc2)C(C(=O)c2ccc(F)cc2)C1` (stereo not given): the Potency result in experiment [1], in experiment [2], in experiment [3] and in [4] was “inactive” throughout. Also, the compound was called inactive in [5], in experiment [6], in [7] and in [8].
Take `CC(N)=S`: the Potency result in [1], in experiment [2], in experiment [3], in [4] and in [9] was “inactive” in each case. Moreover, the outcome in experiment [5], in experiment [6] and in experiment [8] was inactive.
As for `O=C(Nc1ccccc1)N(Cc1ccc(Cl)cc1)C1CCCC1`, the Potency entry in [10], in experiment [2] and in [4] was “inactive” each time. Also, the call in experiment [5], in experiment [6], in experiment [7] and in [8] was inactive. Further, the Potency in experiment [9] was 61.1 µM (active).
`CCN(CC)C(C)C(=O)c1ccccc1` (stereo not given): the Potency result in experiment [1], in experiment [2], in experiment [3], in experiment [4] and in [9] was “inactive” in each case. The outcome in [5], in [6], in [7] and in [8] was inactive.
As to `CC(Oc1ccc(Oc2ncc(C(F)(F)F)cc2Cl)cc1)C(=O)O` (stereo not given), the Potency result in [10], in [4] and in experiment [9] was “inactive” in each case. Also, in experiment [2], the Potency is 7.7 µM (active). Moreover, the compound was called inactive in experiment [5] and in experiment [6].
Regarding `CC1COC2(c3ccccc3Cl)c3cc(Cl)ccc3NC(=O)CN12` (stereo not given), the Potency result in [10], in experiment [3], in experiment [4] and in experiment [9] was “inactive” each time. Also, the result in experiment [5] and in experiment [6] was inactive.
`CCOP(=S)(OCC)Oc1cc(-c2ccccc2)on1`: the Potency result in [10], in [2] and in experiment [9] was “inactive” in each case. Besides, the compound was classed as inactive in experiment [5], in experiment [6], in [7] and in experiment [8].
Turning to `CN1C[C@@H](NS(=O)(=O)N(C)C)C[C@@H]2c3cccc4c3c(cn4C)C[C@H]21`, the Potency entry in experiment [1], in [2], in [3], in [4] and in experiment [9] was “inactive” each time. The compound was classed as inactive in [5], in experiment [6] and in experiment [8].
For `CC(COc1ccc(Oc2ccccc2)cc1)Oc1ccccn1` (stereo not given), the Potency result in experiment [10] and in experiment [9] was “inactive” throughout. Also, the outcome in experiment [5], in [6] and in experiment [8] was inactive.
For the compound `NC(=O)c1cc([N+](=O)[O-])cc([N+](=O)[O-])c1`, the Potency entry in experiment [1], in experiment [2], in [3] and in [4] was “inactive” each time. The call in [5], in experiment [6] and in experiment [8] was inactive.
`Nc1c(Br)cc([N+](=O)[O-])cc1[N+](=O)[O-]`: the Potency in experiment [1] was 27.6 µM (active). The Potency entry in experiment [2] and in experiment [3] was “inactive” each time. The call in experiment [5], in [6], in [7] and in experiment [8] was inactive.
As to `COC(C)(C)C`, the Potency result in experiment [1], in experiment [2], in experiment [4] and in experiment [9] was “inactive” each time. The compound was called inactive in [5] and in [6].
For the compound `N#Cc1ccncc1`, the Potency entry in [2], in experiment [3], in experiment [4] and in experiment [9] was “inactive” in each case. The compound was classed as inactive in experiment [5] and in experiment [6].
`C[C@H]1CCC[C@H](O)CCCCCc2cc(O)cc(O)c2C(=O)O1`: the compound was classed as inactive in experiment [5], in experiment [6], in [7] and in experiment [8]. The Potency in [9] was 48.9 µM (active).
On to `CCCCCCBr`, for which the Potency result in experiment [2], in [3], in [4] and in [9] was “inactive” throughout. For the same compound, the compound was classed as inactive in [5] and in [6].
Turning to `ClCCCN1CCN(c2cccc(Cl)c2)CC1`, the Potency result in [2], in [4] and in [9] was “inactive” each time. Moreover, in experiment [3], the Potency is 1.19 µM (active). Also, the outcome in experiment [5], in [6], in [7] and in experiment [8] was inactive.
As for `CSc1ccc(C(=O)C(C)(C)N2CCOCC2)cc1`, in experiment [1], the Potency was 27.3 µM (active). In addition, the Potency entry in experiment [2], in [4] and in experiment [9] was “inactive” throughout. For the same compound, the compound was classed as inactive in experiment [5], in experiment [6], in experiment [7] and in experiment [8].
For the compound `COc1ncc(F)c2nc(S(=O)(=O)Nc3c(F)cccc3F)nn12`, the Potency entry in experiment [1], in experiment [2], in experiment [3] and in experiment [9] was “inactive” each time. In addition, the call in experiment [5], in [6] and in [8] was inactive.
In the case of `CCC(C)(C)c1cc(-n2nc3ccccc3n2)c(O)c(C(C)(C)CC)c1`, the Potency entry in experiment [2], in [4] and in experiment [9] was “inactive” throughout. The compound was classed as inactive in experiment [5] and in [6].
